# Source: PubChem BioAssay (Tox21)
# Inconclusive results are not listed. Entries that show only a call come without a potency. Calls of active or inactive are those of the source. Unless noted, the call rests on the fitted dose curve; in most records, active means well fitted curve in the direction sought with a large enough effect in the repeat runs; inconclusive means weak or mixed curves; inactive means no such curve, though single readings can be large; an effect the other way counts as inactive or inconclusive.
# Assays:
# [1] = qHTS assay to identify small molecule antagonists of the vitamin D receptor (VDR) signaling pathway - cell viability counter screen (AID 743225); further: nearly all actives have a fitted effect of over 50% in size; further: potency means the concentration at half of the fitted maximal effect
# Procedure, shortened: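 In this counter screen, VDR-bla HEK 293T cells receive test compound plus 3 nM final calcitriol for 16 h at 37C. Room-temperature steps of 2 h with the beta-lactamase substrate, then 30 min with CellTiter-Glo, precede the luminescence read.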
# [2] = qHTS assay to identify small molecule agonists of the NFkB signaling pathway - cell viability counter screen (AID 1159515; calls by dose curve; further: nearly all actives have a fitted effect of over 55% in size; further: potency means the concentration at half of the fitted maximal effect)
# Procedure, shortened: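 Luminescence from CellTiter-Glo (30 min, room temperature) gives viability, measured in the same wells as the beta-lactamase reporter read. Cells were NFkB-bla ME-180, 2,000 per well, treated 5 hr with compounds.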
# [3] = qHTS assay to identify small molecule agonists of the endoplasmic reticulum stress response signaling pathway - cell viability counter screen (AID 1159517; calls by dose curve; further: nearly all actives have a fitted effect of over 50% in size; further: potency means the concentration at half of the fitted maximal effect)
# Procedure, shortened: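 Cells, HeLa ESRE-bla; density, 1,500/well; dosing, 5 hr at 37 C, 5% CO2; readout, CellTiter-Glo luminescence after 30 min RT.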
# [4] = qHTS assay to identify small molecule antagonists of the retinoid-related orphan receptor gamma (ROR-gamma) signaling pathway - cell viability counter screen (AID 1159520); further: nearly all actives have a fitted effect of over 50% in size; further: potency means the concentration at half of the fitted maximal effect
# Procedure, shortened: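 Cytotoxicity was read from cellular ATP (CellTiter-Glo luminescence) after 16 hr at 37 C with 1 uM doxycycline induction. The inducer was added 2 hr after compound transfer to Tet-on ROR gamma CHO cells.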
# [5] = biological target: Nuclear receptor ROR-gamma (Homo sapiens) (UniProt P51449); experiment: qHTS assay to identify small molecule antagonists of the retinoid-related orphan receptor gamma (ROR-gamma) signaling pathway (AID 1159521; further: nearly all actives have a fitted effect of over 50% in size; further: potency means the concentration at half of the fitted maximal effect)
# Procedure, shortened: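 Screening format: cell-based luciferase reporter in CHO cells with doxycycline-inducible RORγ. Compound pre-exposure lasts 2 h, doxycycline is 1 uM final, induction runs 16 h at 37 C, and ONE-Glo luminescence is read.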
# [6] = qHTS assay to identify small molecule agonists of the AP-1 signaling pathway - cell viability counter screen (AID 1159525; calls by dose curve; further: nearly all actives have a fitted effect of over 55% in size; further: potency means the concentration at half of the fitted maximal effect)
# Procedure, shortened: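 Luminescent ATP readout (Cell Titer Glo, 30 min RT), normalised to DMSO and tetra n-octyl ammonium bromide controls. Cells were ME-180 AP-1-bla in 0.5% dialyzed FBS Opti-MEM, with a 5 h, 37 °C compound exposure.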
# [7] = biological target: Retinoic acid receptor RXR-alpha (Homo sapiens) (UniProt P19793); experiment: qHTS assay to identify small molecule agonists of the RXR signaling pathway (AID 1159527; calls by dose curve; further: nearly all actives have a fitted effect of over 35% in size; further: potency means the concentration at half of the fitted maximal effect)
# Retinoic acid receptor RXR-alpha (Homo sapiens), sequence (P19793 whole entry, looked up): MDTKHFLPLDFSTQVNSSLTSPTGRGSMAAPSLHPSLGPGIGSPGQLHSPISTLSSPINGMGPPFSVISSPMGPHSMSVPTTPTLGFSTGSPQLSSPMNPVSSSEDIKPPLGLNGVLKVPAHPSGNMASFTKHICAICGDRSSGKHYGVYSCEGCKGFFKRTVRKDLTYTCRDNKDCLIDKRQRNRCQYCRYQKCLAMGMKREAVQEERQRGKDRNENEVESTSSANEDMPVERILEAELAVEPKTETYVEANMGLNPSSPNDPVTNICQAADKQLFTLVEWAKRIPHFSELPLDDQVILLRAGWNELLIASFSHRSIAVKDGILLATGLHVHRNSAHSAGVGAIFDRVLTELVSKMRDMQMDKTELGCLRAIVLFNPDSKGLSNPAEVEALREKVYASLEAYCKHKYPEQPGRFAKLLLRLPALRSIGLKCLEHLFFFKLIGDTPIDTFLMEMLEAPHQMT
# Procedure, shortened: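 Fluorescence ratio readout (460 vs 530 nm) from GeneBLAzer RXR-alpha HEK 293T cells after 16 hr compound treatment; cells seeded 5 hr beforehand in low-serum, charcoal-stripped medium.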
# [8] = qHTS assay to identify small molecule agonists of the RXR signaling pathway - cell viability counter screen (AID 1159529); further: nearly all actives have a fitted effect of over 50% in size; further: potency means the concentration at half of the fitted maximal effect
# Procedure, shortened: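 Viability read-out for the RXR-alpha agonist qHTS: luminescent CellTiter-Glo signal after 30 min at RT. HEK 293T bla reporter cells, 2% charcoal-stripped FBS, 16 hr compound incubation; tetraoctyl ammonium bromide as cytotoxic control.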
# [9] = qHTS assay to identify small molecule antagonists of the retinoid acid receptor (RAR) signaling pathway - cell viability counter screen (AID 1159551); further: nearly all actives have a fitted effect of over 35% in size; further: potency means the concentration at half of the fitted maximal effect
# Procedure, shortened: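 Luminescent ATP quantitation (CellTiter-Glo) gave cell viability in C3RL4 cells exposed to test chemicals for 6 h at 37 C alongside 1 uM final retinol.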
# [10] = qHTS assay to identify small molecule antagonists of the retinoic acid receptor (RAR) signaling pathway (AID 1159552; further: nearly all actives have a fitted effect of over 50% in size; further: potency means the concentration at half of the fitted maximal effect)
# Procedure, shortened: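 Using a RARE-driven luciferase construct in C3RL4 cells, retinol at 1 uM final provided the agonist stimulus while compounds were co-applied. After 6 hours at 37 C, luminescence was recorded to flag inhibitors of retinol signaling.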
# [11] = qHTS assay to identify small molecule antagonists of the estrogen related receptor (ERR) signaling pathway from Tox21 library - cell viability counter screen (AID 1224834); further: nearly all actives have a fitted effect of over 30% in size; further: potency means the concentration at half of the fitted maximal effect
# Procedure, shortened: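 Fluorescence from CellTiter-Fluor gives the viability read-out, taken 30 min after reagent addition. Before that, ERR cells seeded 6 h earlier were incubated with compounds for 17.5 h at 37 C.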
# [12] = qHTS assay to identify small molecule agonists of the retinoic acid receptor (RAR) signaling pathway (AID 1159553); further: potency means the concentration at half of the fitted maximal effect
# Procedure, shortened: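 Luminescence from a RARE-driven luciferase reporter in C3RL4 cells served as the read-out, measured after 30 min with detection reagent at room temperature. Compounds in DMSO were applied for 6 hr at 37 C following overnight seeding.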
# [13] = qHTS assay to identify small molecule agonists of the AP-1 signaling pathway (AID 1159526; calls by dose curve)
# [14] = qHTS assay to identify small molecule antagonists of the estrogen related receptor (ERR) signaling pathway (AID 1224819)
# Procedure, shortened: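 Seed ERR cells 2,000/well; rest 6 h at 37 C/5% CO2; pin compounds in DMSO; incubate 18 h at 37 C; add One-Glo; wait 30 min at room temperature; measure luminescence.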
# [15] = qHTS assay to identify small molecule agonists of the estrogen related receptor (ERR) signaling pathway (AID 1224820)
# Procedure, shortened: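 Quantitative HTS of the LOPAC library used NTP ERR reporter cells treated 18 h at 37 C. Signal is luminescence after One-Glo addition and a 30 min room-temperature incubation.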
# [16] = qHTS assay to identify small molecule agonists of the estrogen related receptor signaling pathway with the pleiotropic PPARgamma coactivator (PGC) (AID 1224823)
# Procedure, shortened: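 Cell-based luciferase assay in the NTP-supplied PGC/ERR line, 2,000 cells/well; 18 h compound exposure at 37 C, luminescence after One-Glo.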
SMILES,Potency [1],Potency [2],Potency [3],Potency [4],Potency [5],Potency [6],Potency [7],Potency [8],Potency [9],Potency [10],Potency [11],Potency [12],Potency [13],Potency [14],outcome [15],outcome [16]
Clc1ccc2cc3ccccc3cc2c1,inactive,inactive,inactive,inactive,inactive,inactive,54.9 µM (active),inactive,inactive,inactive,inactive,–,–,–,–,–
CCCN(CCC)c1c([N+](=O)[O-])cc(C(F)(F)F)c(N)c1[N+](=O)[O-],21.8 µM (active),24.5 µM (active),43.5 µM (active),30.5 µM (active),21.6 µM (active),13.8 µM (active),–,13.8 µM (active),60.9 µM (active),30.5 µM (active),–,–,–,–,–,–
CCc1cc(SCc2sc(-c3ccc(C(F)(F)F)cc3)nc2CN2CCN(c3ccc(OC)cc3)CC2)ccc1OCC(=O)O,7.76 µM (active),43.6 µM (active),54.9 µM (active),30.6 µM (active),13.7 µM (active),43.6 µM (active),–,3.89 µM (active),inactive,61.1 µM (active),34.4 µM (active),–,–,–,–,–
O=C(OCC(COC(=O)c1ccccc1)(COC(=O)c1ccccc1)COC(=O)c1ccccc1)c1ccccc1,–,inactive,inactive,inactive,inactive,inactive,inactive,–,inactive,inactive,inactive,inactive,–,–,–,–
Cc1cc(O)c2ccccc2c1O,13.4 µM (active),13.4 µM (active),16.9 µM (active),7.5 µM (active),11.9 µM (active),10.7 µM (active),–,15.1 µM (active),13.3 µM (active),16.8 µM (active),–,–,–,–,–,–
Cc1cccc(CN2CCN(C(c3ccccc3)c3ccc(Cl)cc3)CC2)c1 (stereo not drawn),–,inactive,inactive,inactive,inactive,inactive,–,–,inactive,–,inactive,–,inactive,–,–,–
CSc1ccc(/C=C2/C(C)=C(CC(=O)O)c3cc(F)ccc32)cc1,inactive,inactive,inactive,inactive,inactive,inactive,–,inactive,inactive,inactive,–,inactive,–,–,–,–
Cc1cc(=O)oc2cc(N(C)C)ccc12,inactive,inactive,inactive,inactive,inactive,inactive,–,inactive,inactive,inactive,–,inactive,–,–,–,–
OCCN(CCO)c1nc(N2CCCCC2)c2nc(N(CCO)CCO)nc(N3CCCCC3)c2n1,–,inactive,inactive,inactive,inactive,inactive,–,inactive,inactive,inactive,–,inactive,–,11.9 µM (active),inactive,inactive
CCCC/C=C/CCCCO,–,inactive,inactive,inactive,inactive,inactive,–,inactive,inactive,–,–,–,–,–,–,–
COc1cc(/C=C/C(=O)O[C@H]2CC[C@]34C[C@]35CC[C@]3(C)[C@@H]([C@H](C)CCC=C(C)C)CC[C@@]3(C)[C@@H]5CC[C@H]4C2(C)C)ccc1O,inactive,inactive,inactive,inactive,inactive,inactive,inactive,inactive,inactive,inactive,inactive,inactive,–,–,–,–
CCCCCCCCNC(C)C(O)c1ccc(SC(C)C)cc1 (stereo not drawn),9.52 µM (active),13.4 µM (active),19 µM (active),18.8 µM (active),23.7 µM (active),16.9 µM (active),–,9.52 µM (active),26.6 µM (active),13.3 µM (active),26.6 µM (active),–,–,–,–,–
CC(C)CCCCCCCCCCCCCCC(=O)O,inactive,inactive,inactive,68.6 µM (active),54.5 µM (active),24.5 µM (active),11 µM (active),inactive,inactive,–,inactive,inactive,–,–,–,–
O=C(N/N=C/c1ccccc1O)c1ccncc1,–,inactive,inactive,inactive,23.7 µM (active),inactive,–,inactive,inactive,inactive,9.44 µM (active),29.8 µM (active),–,–,–,–
CC(C)(C)C(=O)OCOC(=O)C1N2C(=O)CC2S(=O)(=O)C1(C)C (stereo not drawn),inactive,inactive,inactive,inactive,inactive,inactive,–,inactive,inactive,inactive,inactive,inactive,–,–,–,–
CCCCN1CCCC[C@H]1C(=O)Nc1c(C)cccc1C,inactive,inactive,inactive,inactive,inactive,inactive,inactive,inactive,inactive,inactive,inactive,inactive,–,–,–,–
Cc1ccc2oc(CN(Cc3ccccc3)C(=O)Nc3c(F)cc(F)cc3F)c(-c3ccc(Cl)cc3)c2c1,inactive,inactive,inactive,inactive,14.9 µM (active),inactive,inactive,–,inactive,inactive,inactive,inactive,–,–,–,–
